Measurements from PubChem BioAssay (EPA / NIEHS).
“And” between values parts separate entries of the source, which are not always exact repeats. Equal values may be shown once. Where a structure was tested more than once in an assay, its records may differ in their call. The source made the active and inactive calls. Rule for the calls: active = hit-call score of the fitted dose curve at least 0.9, where 1 is the maximum; inactive = score below 0.9.

Experiments:
[1] = read-out: Epidermal growth factor receptor (EGFR), EGFR (gene 1956); experiment: BSK_BE3C_EGFR: BioMAP Diversity Plus: BE3C Assay for Epidermal growth factor receptor (EGFR) Biomarker Activity (AID 2284281); settings: primary human bronchial epithelial cells
Method in brief: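 Compound is added to human bronchial epithelial cells, cells incubate 24 h, then EGFR is detected by ELISA. Values reflect positive-direction fitting relative to DMSO.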

KRT18 (gene 3875) = experiment: BSK_BE3C_Keratin818: BioMAP Diversity Plus: BE3C Assay for Keratin 818 Biomarker Activity (AID 2284282); settings: primary human bronchial epithelial cells
Method in brief: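 Primary human bronchial epithelial cells treated 24 h; Keratin 8/18 quantified by ELISA, fit relative to DMSO. Cytotoxicity tracked in parallel cultures by sulforhodamine B total-protein staining.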

[2] = read-out: Matrix Metallopeptidase 9 (MMP9), MMP9 (gene 4318); experiment: BSK_BE3C_MMP9: BioMAP Diversity Plus: BE3C Assay for Matrix Metallopeptidase 9 (MMP9) Biomarker Activity (AID 2284283); settings: primary human bronchial epithelial cells
Description: BSK_BE3C is a cell-based, multiplexed-readout assay that uses bronchial epithelial cell, a human lung primary cell, with measurements taken at 24 hours after chemical dosing in a 96-well plate.BSK_BE3C_MMP9 is an assay component measured in the BSK_BE3C assay. It measures MMP-9 antibody related to regulation of gene expression using ELISA technology.Data from the assay component BSK_BE3C_MMP9 was analyzed at the endpoint, BSK_BE3C_MMP9, in the positive analysis fitting direction relative to DMSO as the negative control and baseline of activity. Using a type of binding reporter, gain or loss-of-signal activity can be used to understand protein changes. To generalize the intended target to other relatable targets, this assay endpoint is annotated to the 'protease' intended target family, where the subfamily is 'matrix metalloproteinase'.
(§1) The levels of cell surface (or secreted, indicated by the prefix "s") biomarker endpoints were measured by ELISA. Overt cytotoxicity to cells in confluent adherent cultures (all systems other than the BT system) was assessed by measuring total protein levels using sulforhodamine B (SRB) staining in parallel cultures at the time of biomarker measurements, indicated as SRB endpoints. For proliferation assays for adherent cell types, individual cell types are cultured at sub-confluence and relative cell numbers quantified by SRB staining at time points optimized for each system (48 h: 3C and CASM3C systems; 72 h: BT and HDF3CGF systems; 96 h: SAg system). SRB was performed by staining cells with 0.1% SRB after fixation with 10% TCA and reading wells at 560 nm.Viability and proliferation of PBMC (T cells) was quantified by Alamar Blue reduction for the SAg and BT systems. For PBMC viability (referred to as PBMC Cytotoxicity within the assay endpoint names), cells were plated (75,000/well in a 96-well plate) and then chemical samples added for 1 h before addition of activators, SEB and TSST-1 (20 ng/mL final concentration each). Cells were incubated for 90 h. Then, Alamar Blue (20 uL/well) (Invitrogen, Cat DAL1100) was added for 6 h, and the plates were read with a fluorescence microplate reader at 546/580 nm (excitation/emission). For PBMC proliferation, cells were plated and activated as above but incubated for only 16 h prior to addition of Alamar Blue. Plates were read after 6 h.

[3] = read-out: Plasminogen activator inhibitor-1 (PAI1), SERPINE1 (gene 5054); experiment: BSK_CASM3C_PAI1: BioMAP Diversity Plus: CASM3C Assay for Plasminogen activator inhibitor-1 (PAI1) Biomarker Activity (AID 2284284); settings: primary human coronary artery smooth muscle cells;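 note: PAI-1 protein level measured by ELISA 24 h after dosing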
[4] = read-out: Monocyte Chemoattractant Protein-1 (MCP1), CCL2 (gene 6347); experiment: BSK_hDFCGF_MCP1: BioMAP Diversity Plus: hDFCGF Assay for Monocyte Chemoattractant Protein-1 (MCP1) Biomarker Activity (AID 2284285); settings: primary human foreskin fibroblasts
Method in brief: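 Human foreskin fibroblasts (hDFCGF system) were exposed to compound and secreted MCP-1 was measured by ELISA after 24 hours. Activity was fitted relative to DMSO. Cytotoxicity was checked by SRB total-protein staining in parallel cultures.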

[5] = read-out: Vascular cell adhesion molecule 1 (VCAM1), VCAM1 (gene 7412); experiment: BSK_IMphg_VCAM1: BioMAP Diversity Plus: IMphg Assay for Vascular cell adhesion molecule 1 (VCAM1) Biomarker Activity (AID 2284286); settings: primary human endothelial cells with macrophages
Method in brief: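 Human venular endothelial cells co-cultured with macrophages; VCAM-1 quantified by ELISA 24 h after dosing, fitted in the positive direction against DMSO. Cytotoxicity was checked in parallel cultures by SRB total-protein staining (0.1% SRB after 10% TCA fixation, 560 nm).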

[6] = read-out: Intercellular Adhesion Molecule 1 (ICAM1), ICAM1 (gene 3383); experiment: BSK_hDFCGF_ICAM1: BioMAP Diversity Plus: hDFCGF Assay for Intercellular Adhesion Molecule 1 (ICAM1) Biomarker Activity (AID 2284287); settings: primary human foreskin fibroblasts
Method in brief: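 Primary human foreskin fibroblasts (hDFCGF system) dosed with chemical; ICAM-1 quantified by ELISA at 24 h relative to DMSO. Parallel SRB total-protein staining to assess overt cytotoxicity.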

CD40, CD40 (gene 958) = experiment: BSK_IMphg_CD40: BioMAP Diversity Plus: IMphg Assay for CD40 Biomarker Activity (AID 2284288); settings: primary human endothelial cells with macrophages
Method in brief: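 Venular endothelial cells co-cultured with macrophages (human primary), CD40 measured by ELISA 24 h after dosing. Positive-direction fit vs DMSO baseline; cytotoxicity tracked by SRB total-protein staining in parallel cultures.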

[7] = read-out: TIMP metallopeptidase inhibitor 2 (TIMP2), TIMP2 (gene 7077); experiment: BSK_hDFCGF_TIMP2: BioMAP Diversity Plus: hDFCGF Assay for TIMP metallopeptidase inhibitor 2 (TIMP2) Biomarker Activity (AID 2284289); settings: primary human foreskin fibroblasts
Description: BSK_hDFCGF is a cell-based, multiplexed-readout assay that uses foreskin fibroblast, a human skin primary cell, with measurements taken at 24 hours after chemical dosing in a 96-well plate.BSK_hDFCGF_TIMP2 is an assay component measured in the BSK_hDFCGF assay. It measures TIMP-2 antibody related to regulation of gene expression using ELISA technology.Data from the assay component BSK_hDFCGF_TIMP2 was analyzed at the endpoint, BSK_hDFCGF_TIMP2, in the positive analysis fitting direction relative to DMSO as the negative control and baseline of activity. Using a type of binding reporter, gain or loss-of-signal activity can be used to understand protein changes. To generalize the intended target to other relatable targets, this assay endpoint is annotated to the 'protease' intended target family, where the subfamily is 'matrix metalloproteinase'.
as §1

[8] = read-out: Interleukin-1 alpha (IL1a), IL1A (gene 3552); experiment: BSK_IMphg_IL1a: BioMAP Diversity Plus: IMphg Assay for Interleukin-1 alpha (IL1a) Biomarker Activity (AID 2284290); settings: primary human endothelial cells with macrophages
Description: BSK_IMphg is a cell-based, multiplexed-readout assay that uses venular endothelial cells and macrophages, a human vascular primary cell, with measurements taken at 24 hours after chemical dosing in a microplate: 96-well plate.BSK_IMphg_IL1a is an assay component measured in the BSK_IMphg assay. It measures IL-1a antibody related to regulation of gene expression using ELISA technology.Data from the assay component BSK_IMphg_IL1a was analyzed at the endpoint, BSK_IMphg_IL1a, in the positive analysis fitting direction relative to DMSO as the negative control and baseline of activity. Using a type of binding reporter, gain or loss-of-signal activity can be used to understand protein changes. To generalize the intended target to other relatable targets, this assay endpoint is annotated to the 'cytokine' intended target family, where the subfamily is 'interleukins'.
as §1, with “For PBMC viability (referred to as PBMC Cytotoxicity within the assay endpoint names), cells were plated (75,000/well in a 96-well plate) and then chemical samples added for 1 h before addition of activators, SEB and TSST-1 (20 ng/mL final concentration each). Cells were incubated for 90 h.” left out, “For PBMC proliferation, cells were plated and activated as above but incubated for only 16 h prior to addition of Alamar Blue.” left out

Measured: AC50

O=C(O)C(F)(F)C(F)(F)C(F)(F)C(F)(F)C(F)(F)C(F)(F)F
active: [2] 30 µM
inactive: [1] | KRT18 (gene 3875) | [2] | [3] | [4] | [5] | [6] | CD40, CD40 (gene 958) | [7] | [8]

COC(=O)Cc1ccccc1
inactive: [1] | KRT18 (gene 3875) | [2] | [3] | [4] | [6] | [7]

CC(=O)OC(c1ccccc1)C(Cl)(Cl)Cl (stereo not given)
inactive: [1] | KRT18 (gene 3875) | [2] | [3] | [4] | [6] | [7]

O=C(O)C(F)(F)C(F)(F)C(F)(F)C(F)(F)C(F)(F)C(F)(F)C(F)(F)C(F)(F)C(F)(F)C(F)(F)F
active: [1] 4.31 µM and 2.34 µM | KRT18 (gene 3875) 4.21 µM and 5.29 µM | [2] 3.77 µM and 3.33 µM | [4] 5.24 µM and 5.63 µM | [6] 5.12 µM and 5.47 µM | [7] 6.09 µM and 5.21 µM
inactive: [3] | [5] | CD40, CD40 (gene 958) | [8]

O=C(O)CCC(F)(C(F)(F)F)C(F)(F)F
inactive: [1] | KRT18 (gene 3875) | [2] | [3] | [4] | [5] | [6] | CD40, CD40 (gene 958) | [7] | [8]
